The source of these data is PubChem BioAssay (NCATS).

SMILES strings stand for the structures. “And” between values parts separate entries of the source, which are not always exact repeats. Identical values can stand only once. Unmarked numbers belong to inactive results. Inconclusive results are not listed. A call without a number means that no potency is given here. The source made the active and inactive calls. Unless noted, the rule behind the calls is not given here.

The first experiment in a line: qHTS assay for cell viability of HEK293 cells (AID 743288; active = well fitted cell-killing curve with a large enough effect; note: nearly all actives have a fitted effect of over 50% in size). Particulars: ATP luminescence (CellTiter-Glo), 18 h, hits give low values. An outline of the steps: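 Steps: plate 2,000 parental HEK293 cells per well; incubate ≥5 h, 37 C; add compounds in DMSO; incubate 18 h, 37 C; add CellTiter-Glo; wait 30 min at room temperature; read luminescence.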
Background: Quantitative high-throughput screening tests each substance at several concentrations.
As to `COP(=S)(OC)Oc1ccc(SC)c(C)c1`, the max response is 2.92% and -23.3%.
As to `NCCc1ccc(O)cc1`, the max response was -6.56%.
In the case of `Nc1ccccc1`, the max response is -4.37%.
Regarding `Nc1ccccc1C(=O)O`, the max response is 2.79%.
In the case of `CC(C)NC(C)C`, the max response was 4.29%.
Take `CC(C)(C)c1ccc(O)cc1`: the max response is 3.38%.
Turning to `COc1cc(OC)c(OC)cc1C=O`, the max response was -1.47%.
Same read-out and setting: as for `Nc1nc(N)nc(NC2CC2)n1`, the figure is -3.61%.

The next experiment in a line: qHTS assay for cell viability of the p53RE-bla HCT-116 cell line (AID 743292; active = well fitted cell-killing curve with a large enough effect; note: nearly all actives have a fitted effect of over 55% in size). The following applies: p53RE-bla HCT-116 viability, ATP luminescence, 16 h; series mostly up to 95 µM; activity change, negative = cytotoxicity: at the top concentration. An outline of the steps:
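ATP-based luminescent viability (CellTiter-Glo, 30 min RT) after 16 h compound treatment at 37 C of p53RE-bla HCT-116 cells, seeded at 4,000 cells/well and rested 5 h before dosing.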
For `COP(=S)(OC)Oc1ccc(SC)c(C)c1`, the Potency entry is “inactive”.
In the case of `NCCc1ccc(O)cc1`, the “activity change, negative = cytotoxicity” value is 0.406%.
On the same count and under the same terms, to `Nc1ccccc1` belongs 0.0959%.
On to `Nc1ccccc1C(=O)O`, for which the “activity change, negative = cytotoxicity” value was -9.62%.
As to `CC(C)NC(C)C`, the “activity change, negative = cytotoxicity” value is -0.268%.
With `COc1cc(OC)c(OC)cc1C=O`, the “activity change, negative = cytotoxicity” value is -8.12%.
On the same count and under the same terms, as for `Nc1nc(N)nc(NC2CC2)n1`, the figure is -2.63%.

Assay in a further experiment: not given
The following applies: Ebola virus entry assay, blue channel fluorescence.
For `O=C(O)c1ccccc1Nc1cccc(C(F)(F)F)c1`, the outcome was inactive.
For the molecule `Cc1cnc(NC(=O)C2=C(O)c3ccccc3S(=O)(=O)N2C)s1`, the call was inactive.
In the case of `CCCCNC(=O)NS(=O)(=O)c1ccc(N)cc1`, the result was inactive.
`COP(=S)(OC)Oc1ccc(SC)c(C)c1`: the call was inactive.
As to `NCCc1ccc(O)cc1`, the call was inactive.
`Clc1ccc2c(c1)Nc1ccccc1S2`: the molecule was classed as inactive.
The same measure, in the same setting: to `CCCNC(C)C(=O)Nc1ccccc1C` (stereo not drawn) belongs “inactive”.
With `Nc1ccccc1`, the call was inactive.
Take `O=C(O)c1ccc[n+]([O-])c1`: the outcome was inactive.
With `c1ccc2sc(SN3CCOCC3)nc2c1`, the result was inactive.
Consider `NC(=O)c1ccccc1O`, for which the call was inactive.
One may read the AC50 as the concentration at which the activity in the assay is half-maximal. Turning to `CCN[C@H](C)Cc1cccc(C(F)(F)F)c1`, the half-maximal activity concentration (AC50) was 35.5 µM (active).
`O=C1C(O)=C(O)C(=O)C(O)=C1O`: the call was inactive.
`CN1CCC[C@@H]1c1cccnc1`: the molecule was called inactive.
Consider `Nc1ccccc1C(=O)O`, for which the call was inactive.
Regarding `CC(C)NC(C)C`, the molecule was classed as inactive.
For the molecule `COc1cc(CC(C)N)cc(OC)c1OC` (stereo not drawn), the molecule was classed as inactive.
Turning to `CC(Cc1ccccc1)NCCn1cnc2c1c(=O)n(C)c(=O)n2C` (stereo not drawn), the molecule was called inactive.
Same read-out and setting: to `COc1c2c(cc3c1OCO3)CCN(C)C2` belongs “inactive”.
As for `CC(C)(C)NCC(O)c1ccccc1Cl` (stereo not drawn), the outcome was inactive.
With `CCOc1ccc(NS(=O)(=O)c2ccc(N)cc2)nn1`, the molecule was classed as inactive.
In the case of `CN(C)CCc1c[nH]c2cccc(OP(=O)(O)O)c12`, the molecule was classed as inactive.
The same measure, in the same setting: as for `Cc1[nH]cnc1-c1ccc(Cl)cc1`, the entry is “inactive”; as for `c1ccc2c(c1)sc1ccccc12`, “inactive”.
Turning to `Cc1ncsc1CCCl`, the molecule was called inactive.
Regarding `NC(CS)C(=O)O` (stereo not drawn), the call was inactive.
On the same count and under the same terms, to `CC(C)(C)c1ccc(O)cc1` belongs “inactive”; to `CCN1CCCC1CNC(=O)c1cc(S(=O)(=O)CC)c(N)cc1OC` (stereo not drawn), “inactive”; to `CC(=O)NC1CCSC1=O` (stereo not drawn), “inactive”.
As for `O=C(NCC1CCCCN1)c1cc(OCC(F)(F)F)ccc1OCC(F)(F)F` (stereo not drawn), the AC50 is 39.8 µM (active).
With `CNCC(=O)c1ccc(O)c(O)c1`, the outcome was inactive.
Regarding `c1ccc(N2CCNCC2)cc1`, the outcome was inactive.
With `Nc1ccc(C(=O)Oc2ccccc2)c(O)c1`, the molecule was called inactive.
`COC(=O)c1ccccc1C(=O)c1ccc(OCCN2CCCCC2)cc1`: the AC50 is 14.1 µM (active).
As to `O=C(O)[C@@H]1CSCN1`, the molecule was called inactive.
As to `C[C@@H](N)[C@@H](O)c1ccccc1`, the molecule was classed as inactive.
Regarding `Nc1nc(N)nc(NC2CC2)n1`, the result was inactive.
On to `CC(=O)Oc1cc(C(C)C)c(OCCN(C)C)cc1C`, for which the molecule was classed as inactive.
